Results as given in article PMC4552634, “A New Set of Chemical Starting Points with Plasmodium falciparum Transmission-Blocking Potential for Antimalarial Drug Discovery” (PLoS ONE, 2015).
The whole screen tested about 13,000 compounds, of which about 3,200 (25%) showed an effect of 50% or more. The list shows a part of the results.

test system: P. falciparum stage V gametocytes; parameters: BacTiter-Glo ATP luminescence viability of purified stage V gametocytes in 384-well plates, per cent inhibition versus DMSO; conditions: 48 h, 5 µM; inhibitor

| Structure (SMILES) | % Inhibition [%] |
| --- | --- |
| CCC(=O)Nc1ccc(C(O)CN2CCC3(C=Cc4ccccc4O3)CC2)cc1 (stereo not shown) [TCMDC-124852] | 40 |
| Nc1c(Cl)cc(C(O)CNCCCCCCOCCc2ccc(O)cc2)cc1Cl (stereo not drawn) [TCMDC-132086] | 21.31 |
| COc1ccc2nccc([C@@H](O)CN3CCC(NC(=O)CCC(=O)c4cc(C(C)(C)C)ccc4OC)CC3)c2c1 [TCMDC-141108] | 21.12 |
| CCc1c(CCNCCCCCCNCCc2ccc(OC)c(OC)c2C)ccc(OC)c1OC [TCMDC-132051] | 107.2 |
| c1ccc2c(NCCCCCCCCCNc3ccnc4ccccc34)ccnc2c1 [TCMDC-137750] | 102.2 |
| CCOc1cc(C)ccc1C1CCN(CCCCNC(=O)c2ccc(NC(=O)c3cc(Cl)cc(Cl)c3)cc2)CC1 [TCMDC-138620] | 9.848 |
| CC(C)CNCc1ccc(-c2cccc(-c3nc4ccccc4[nH]3)c2)cc1 [TCMDC-132547] | 59.79 |
| CCC(N)(C#Cc1ccc(-c2c(C)[nH]c(C)c(Br)c2=O)cc1)CC [TCMDC-134693] | 83.96 |
| O=C(NCCN1CCC(c2ccncc2)CC1)c1ccc(Nc2nccc(Nc3ccc(Oc4ccccc4)cc3)n2)cc1 [TCMDC-138610] | -43.68 |
| COc1ccc(CNCc2ccc(F)cc2)cc1-c1cccc(S(=O)(=O)NCCN2CCCC2)c1 [TCMDC-132223] | 101.2 |
| CCCCn1c(N)c(N(Cc2ccco2)C(=O)C=Cc2cc(OC)c3c(c2)OCCO3)c(=O)[nH]c1=O [TCMDC-125328] | -14 |
| O=c1[nH]c2c(cc1CNC1CCCCC1)c(-c1ccc(F)cc1)nn2-c1ccccc1 [TCMDC-125352] | 14.87 |
| O=C(Cn1c(SCc2cccc(F)c2F)cc(=O)c2ccccc21)N(Cc1ccc(-c2ccc(C(F)(F)F)cc2)cc1)C1CCN(CCO)CC1 [TCMDC-141705] | 107.3 |
| CCCCc1ccc(C(=O)Nc2ccc3nc(N4CCN(C)CC4)cc(C)c3c2)cc1 [TCMDC-125570] | -31.24 |
| COc1ccc2c(c1)CC1CN(CCCCNC(=O)c3ccc(NC(=O)c4cc(Cl)cc(Cl)c4)cc3)CCN1C2 (stereo not drawn) [TCMDC-138223] | -15.2 |
| CCCCCn1c(Sc2ccc(C#N)c([N+](=O)[O-])c2)nnc1-c1ccccc1 [TCMDC-135606] | 38.34 |
| COc1nc2c(CCN3CC[C@H](NCc4cc(C#N)c5c(c4)OCCO5)[C@H](O)C3)ccnc2cc1F [TCMDC-135968] | 5.29 |
| N#Cc1cccc(NC(=O)Nc2cccc(OC3CCN(Cc4ccccc4)CC3)c2)c1 [TCMDC-139545] | 11.02 |
| COc1cccc2cc(C(=O)N[C@@H](CC(C)C)C(=O)NC(/C=N/NC(=O)c3ccccc3)CCc3ccccc3)oc12 (stereo partly drawn) [TCMDC-135434] | -2.183 |
| COC(=O)C1=CNC=C(C(=O)OC)C1c1ccc(Cl)c([N+](=O)[O-])c1 [TCMDC-125154] | -60.53 |
| Cc1cccc2[nH]c(-c3ccc(-c4cccc(CN5CCCC5CN)c4)cc3)nc12 (stereo not drawn) [TCMDC-132993] | 21.61 |
| COc1ccc(NC(=O)c2ccc(-c3ccc(-c4cccnc4)cc3)c(C)c2)cc1OCCN(C)C [TCMDC-138989] | 38.05 |
| Nc1cccc(CNCc2cccc(-c3ccc(-c4nc5ccccc5[nH]4)cc3)c2)c1.O=C(O)C(F)(F)F [TCMDC-132940] | -44.43 |
| CCN(CC)CCNC(=O)c1ccc(NC(=O)c2cc3c(C)nn(-c4ccc(Cl)cc4)c3s2)cc1 [TCMDC-124020] | 26.74 |
| O=S(=O)(Nc1ccc(CCN2CCC(N3CCCCC3)CC2)cc1)c1cccc2cccnc12 [TCMDC-134081] | 43.01 |

| Structure (SMILES) | % Inhibition [%] |
| --- | --- |
| COc1ccc2nccc([C@@H](O)CN3CCC(NCc4cc5cc(OC(F)(F)F)ccc5[nH]4)CC3)c2c1 [TCMDC-140692] | 96.42 |
| COc1cc(NC(=O)CCCCCCCN2CCN(C)CC2)c2ncccc2c1 [TCMDC-138214] | -6.593 |
| Cc1cc(N[C@@H](CC(C)C)C(=O)NCc2cccc(F)c2)nc(Nc2ccccc2)n1 [TCMDC-134737] | -10.43 |
| O=C(O)C(F)(F)F.OCCN1CCN(Cc2ccc(-c3ccc(-c4nc5ccccc5[nH]4)cc3)cc2)CC1 [TCMDC-133025] | -7.938 |
| O=C(Nc1ccc(CN2CCOCC2)cc1)c1ccc(-c2ccc(Br)cc2)o1 [TCMDC-123781] | -11.97 |
| CCCN1CCN(c2ccc(NS(=O)(=O)c3ccc(C(=O)Nc4ccc(Cl)cc4)cc3)cc2)CC1 [TCMDC-136351] | 71.9 |
| O=C(/C=C/c1ccc(Cl)c(Cl)c1)N1CCN(C(=O)Nc2ccc(F)c(Cl)c2)CC1 [TCMDC-135942] | -48.62 |
| CC(Cc1ccc(COc2ccc(CC(CO)NCCc3cccc(Cl)c3)cc2)cc1)NCCc1cccc(Cl)c1 (stereo not shown) [TCMDC-139844] | 116.5 |
| COCC(C)n1c(C)cc(C(=O)CSc2nnc(Nc3ccccc3)s2)c1C (stereo not shown) [TCMDC-123611] | 2.084 |
| Cc1[nH]c2ccccc2c1CC1CCN(CC2CCN(C(=O)/C=C/c3ccc(Cl)c(Cl)c3)CC2)CC1 [TCMDC-140128] | -40.98 |
| CN1CCN(Cc2ccc(-c3cc4c(Nc5ccc(OCc6cccc(F)c6)c(Cl)c5)ncnc4s3)[nH]2)CC1 [TCMDC-135458] | -90.63 |
| CCCCCCCCc1c(C)[nH]c(C)c(C#N)c1=O [TCMDC-137431] | 44.76 |
| O=C(NC1CCC(CN2CCC(c3c[nH]c4ccccc34)CC2)CC1)c1[nH]c(=O)[nH]c(=O)c1F (stereo not drawn) [TCMDC-139889] | 14.48 |
| COc1cc2nc(N3CCC(CNC(=O)c4ccc(-c5ccc(-c6noc(C)n6)cc5)cc4)CC3)nc(N)c2cc1OC [TCMDC-138754] | 115 |
| CC(C)(C)c1cc(NC(=O)c2ccc(Cl)c([N+](=O)[O-])c2)cc(C(C)(C)C)c1 [TCMDC-125604] | 2.881 |
| Cc1ccc(Nc2nccc(N(C)c3ccc4c(c3)nc(NC(=O)Cc3ccc(Cl)c(Cl)c3)n4C)n2)cc1S(N)(=O)=O [TCMDC-141965] | -9.254 |
| CC(C)N1CCN(C(CN2CCN(CCCOc3ccc4ccccc4c3)CC2)c2ccc(F)cc2)CC1 (stereo not shown) [TCMDC-135495] | 83.07 |
| CCCCN(CCCC)CCOc1cc2c(cc1OC)CCN2C(=O)/C=C/c1ccccc1Cl [TCMDC-141328] | 30.32 |
| CCCc1cc(NC2CCN(C)CC2)nc(Nc2ccc(C)cc2)n1 [TCMDC-134003] | 32.47 |
| Cc1cc2nc(-c3ccc(C(=O)NCc4cccc(C(F)(F)F)c4)cc3)[nH]c2cc1C [TCMDC-140431] | -14.71 |
| CC(=O)Nc1ccc(CN2CCC(N(C)c3cc(NC(=O)c4cccc(F)c4)ccn3)CC2)cc1 [TCMDC-134981] | -20.16 |
| O=C(NCCN1CCC(c2ccncc2)CC1)c1cccc(Nc2nccc(Nc3ccc(Oc4ccccc4)cc3)n2)c1 [TCMDC-138607] | -52.85 |
| O=C(Nc1cccc(C(F)(F)F)c1)c1cccc(S(=O)(=O)NC2CCCN(CC3CCCCC3)C2)c1 (stereo not shown) [TCMDC-132769] | -38.48 |
| CCC(C)c1ccc(NC(=O)Nc2ccnc3ccccc23)cc1 (stereo not drawn) [TCMDC-139723] | 3.75 |
| COc1ccc(Nc2ncc3c(-c4cccc(NC(=O)Cc5ccc(O)cc5)c4)c[nH]c3n2)cc1OC [TCMDC-135248] | -43.02 |

| Structure (SMILES) | % Inhibition [%] |
| --- | --- |
| c1ccc(-c2cc(NCCNc3cc(-c4ccccc4)nc4ccccc34)c3ccccc3n2)cc1 [TCMDC-137986] | 24.95 |
| CCc1cn(C)c2c(N3CCCC3=O)cc(C(=O)N[C@@H](Cc3ccccc3)[C@H](O)CNC3CCCCC3)cc12 [TCMDC-135198] | 56.93 |
| COc1cc(OCCCN(C)Cc2ccc(OC)c(OC)c2)ccc1NC(=O)c1cccc2c(=O)c3cccc(F)c3[nH]c12 [TCMDC-131853] | 16.5 |
| CCCC(CNCc1ccc(Cl)c(C(F)(F)F)c1)CNc1nc2ccncc2[nH]1 (stereo not shown) [TCMDC-141057] | 56.14 |
| CN(C(=O)/C=C/c1cc(C(F)(F)F)ccc1F)C1CCN(CCCCCNC(=O)/C=C/c2ccc(Cl)c(Cl)c2)CC1 [TCMDC-139991] | -46.39 |
| Fc1cccc(COc2ccc(Nc3ncnc4sc(C#CCNC5CCC5)cc34)cc2Cl)c1 [TCMDC-138785] | 4.873 |
| CCOC(=O)c1ccc(NC(=O)N(Cc2ccc(-c3ccc(CN4CCNCC4)cc3)cc2)C2CCN(Cc3ccccc3)CC2)cc1 [TCMDC-139651] | 101.9 |
| CC1(CCCCN2CCC(Cc3ccccc3)CC2)C(=O)Nc2ccccc21 (stereo not drawn) [TCMDC-140796] | 0.5554 |
| CC1(C)NC(N)=NC(=N)N1OCc1nc(N)nc(Nc2ccccc2)n1 [TCMDC-131613] | 27.92 |
| CC(C)CNC(=O)c1cncc(-c2ccc(CN3CCC(N4CCCC4)CC3)cc2)c1 [TCMDC-134236] | 32.19 |
| Cc1ccccc1CCNC(=O)c1cnc(N2CCN(c3ccncc3)CC2)c(Cl)c1 [TCMDC-134598] | 14.18 |
| C[C@H]1CN(Cc2cccc(-c3cc(CNC(=O)c4cccc(C(=O)c5ccc(Cl)c(Cl)c5)c4)ccc3F)c2)CCN1 [TCMDC-136245] | 103.5 |
| CCN(CC)c1ccc(C(c2ccc(N(CC)CC)cc2)c2cccc([N+](=O)[O-])c2)cc1 [TCMDC-131244] | -3.754 |
| CC(Cc1ccc(NC(=O)c2ccc(CC(C)NCc3ccc(Cl)cc3)cc2)cc1)NCCc1cccc(Cl)c1 (stereo not shown) [TCMDC-139810] | 112.2 |
| COc1cc2c(cc1C(F)(F)F)N(C(=O)Nc1cc(Br)cc(-c3cccnc3)c1)CC2 [TCMDC-139024] | 0.01985 |
| O=C(N[C@H]1CCN(Cc2ccc(OCCCN3CCCCC3)cc2)C1)c1cc(Cl)cc(Cl)c1 [TCMDC-141774] | 21.94 |
| COc1ccc(CNCc2cccc(-c3ccc(-c4nc5ccccc5[nH]4)s3)c2)cc1.O=C(O)C(F)(F)F [TCMDC-132733] | 7.28 |
| COc1ccc(CN2C(=S)N(Cc3ccccc3)C(=O)C2CC(=O)Nc2ccccc2)cc1OC (stereo not shown) [TCMDC-123874] | 33.25 |
| CCC(C)OC(=O)C1=C(C)NC2=C(C(=O)CC(c3ccc(OC)c(OC)c3)C2)C1c1ccc(C)o1 (stereo not shown) [TCMDC-123735] | 31.33 |
| CN(C)C(=O)c1ccc(CN(Cc2ccc(OC(C)(C)C)cc2)Cc2ccc3c(c2)OCCO3)cc1 [TCMDC-136615] | 62.57 |
| Cc1cc(C(=O)OCC(N)=O)c(C)n1-c1ccc(F)cc1 [TCMDC-123812] | -34.47 |
| COc1ccc2ncc(F)c([C@H](O)CN3CCC(NCc4ccc5c(c4)NC(=O)CO5)CC3)c2c1 [TCMDC-135829] | -7.754 |
| CCOc1ccc(-c2nonc2NC(=O)c2ccccc2Cl)cc1OCC [TCMDC-125205] | 48.31 |
